Bioassay records (PubChem)
FEN1 inhibitor = blocks human flap endonuclease 1; Potency, µM (series often up to 114 µM), usual class: inhibitors; Recombinant FEN1 flap cleavage, fluorescence, 15 min; 390,000 compounds, 0.35% hits; P39748; further: nearly all actives have a fitted effect of over 65% in size
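FEN1 at 10 nM preincubated with compounds 15 min at room temperature, then flap DNA substrate added at 50 nM final. Signal read at 0 and 15 min; concentration-response fitted with four-parameter Hill equation.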
WRN inhibitor = WRN helicase (human) inhibition | AID 651768 | Potency, µM (highest dose often 114 µM), actives largely listed as inhibitors | WRN helicase unwinding, fluorescent forked duplex, kinetic | 360,000 compounds, 0.46% hits; further: nearly all actives have a fitted effect of over 55% in size
Target sequence (Q14191 whole entry, looked up): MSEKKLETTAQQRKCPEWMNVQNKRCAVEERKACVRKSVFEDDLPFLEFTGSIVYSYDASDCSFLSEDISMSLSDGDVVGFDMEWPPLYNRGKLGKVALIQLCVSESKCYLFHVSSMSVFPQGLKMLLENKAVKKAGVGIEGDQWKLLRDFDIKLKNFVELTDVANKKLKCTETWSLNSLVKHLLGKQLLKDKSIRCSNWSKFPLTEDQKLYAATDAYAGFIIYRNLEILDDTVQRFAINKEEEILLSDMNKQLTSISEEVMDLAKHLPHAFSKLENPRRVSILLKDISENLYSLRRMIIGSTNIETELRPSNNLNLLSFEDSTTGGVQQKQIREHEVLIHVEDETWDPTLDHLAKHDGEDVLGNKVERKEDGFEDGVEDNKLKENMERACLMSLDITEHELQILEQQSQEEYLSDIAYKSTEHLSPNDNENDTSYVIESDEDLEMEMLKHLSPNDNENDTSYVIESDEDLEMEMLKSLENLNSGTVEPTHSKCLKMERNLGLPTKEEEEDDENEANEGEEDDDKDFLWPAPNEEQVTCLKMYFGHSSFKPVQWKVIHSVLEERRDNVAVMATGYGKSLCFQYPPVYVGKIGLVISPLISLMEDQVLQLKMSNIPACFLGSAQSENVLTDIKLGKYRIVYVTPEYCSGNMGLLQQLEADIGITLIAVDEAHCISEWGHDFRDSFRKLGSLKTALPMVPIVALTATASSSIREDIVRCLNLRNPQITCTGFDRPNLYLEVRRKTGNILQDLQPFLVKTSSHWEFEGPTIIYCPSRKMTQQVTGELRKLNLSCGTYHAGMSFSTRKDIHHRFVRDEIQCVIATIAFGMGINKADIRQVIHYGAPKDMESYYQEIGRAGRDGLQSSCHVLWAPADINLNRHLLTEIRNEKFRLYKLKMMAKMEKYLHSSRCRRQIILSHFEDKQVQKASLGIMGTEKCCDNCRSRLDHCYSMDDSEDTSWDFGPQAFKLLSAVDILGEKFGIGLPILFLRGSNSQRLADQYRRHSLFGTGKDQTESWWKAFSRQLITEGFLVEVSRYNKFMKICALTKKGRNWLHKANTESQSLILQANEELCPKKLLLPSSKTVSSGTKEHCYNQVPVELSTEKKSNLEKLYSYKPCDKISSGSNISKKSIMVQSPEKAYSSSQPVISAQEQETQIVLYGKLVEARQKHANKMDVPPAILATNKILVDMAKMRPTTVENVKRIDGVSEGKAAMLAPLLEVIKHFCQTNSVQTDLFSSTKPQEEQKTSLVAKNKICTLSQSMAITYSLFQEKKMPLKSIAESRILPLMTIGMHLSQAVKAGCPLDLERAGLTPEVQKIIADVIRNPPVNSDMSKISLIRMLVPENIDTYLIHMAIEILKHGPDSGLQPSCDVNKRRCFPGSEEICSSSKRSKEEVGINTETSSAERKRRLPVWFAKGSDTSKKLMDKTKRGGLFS
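Kinetic fluorescence helicase assay: unwinding of a quenched forked DNA duplex (100 nM final) with 2 mM ATP final raises red fluorescence (525/598 nm). Compounds sat 15 min at room temperature with 20 nM WRN beforehand.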
BLM inh = blocks DNA unwinding by human BLM helicase; P54132; 350,000 compounds, 0.2% hits; AID 2528; Potency, µM (series often up to 56.1 µM), usual class: inhibitors; recombinant BLM DNA unwinding, fluorescence dequenching; further: nearly all actives have a fitted effect of over 35% in size
RECQ1 helicase = blocks DNA unwinding by human RECQ1; P46063; RECQ1 DNA unwinding, red fluorescence kinetic read; Potency, µM (series often up to 57.3 µM), most hits filed as inhibitors; 240,000 compounds, 0.54% hits; AID 2549; further: nearly all actives have a fitted effect of over 30% in size
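50 nM RECQ1T1 preincubated 15 min with compound in Tris pH 8.0 buffer with MgCl2, DTT, Tween-20 and 2.5 ug/ml poly(dI-dC); started with 200 nM TAMRA/BHQ-2 forked duplex and 2 mM ATP. Unwinding read as fluorescence (525/598 nm), two reads 2 h apart.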
APE1 inh = inhibitors of human APE1 endonuclease | P27695 | Potency, µM (series often up to 65.8 µM), usual class: inhibitors | recombinant APE1, TAMRA/BHQ-2 abasic DNA cleavage fluorescence | AID 2517 | 350,000 compounds, 0.35% hits; further: nearly all actives have a fitted effect of over 55% in size
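APE1 at 0.75 nM preincubated 15 min at room temperature with compound. Reaction then started with 50 nM double-stranded THF-abasic substrate labelled with TAMRA/BHQ-2, and 525/598 nm fluorescence read kinetically. Activity taken as third-minus-first read difference, normalized to DMSO and NSC13755 controls.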
A number is an active result; [ ] = another dose, or the depositor's remark. Sampled rows, rich in hits. Any-hit rate of the full collection: about 0.87%. The call rests on the fitted dose curve; in most records, active means well fitted curve in the direction sought with a large enough effect; inconclusive means small, poorly fitted or top-dose-only effect, or another doubt; inactive means no such curve, though single readings can be large; an effect the other way counts as inactive or inconclusive.

Results for CCC[n+]1c(/C=C/c2c(OC)cc(OC)cc2OC)ccc2ccccc21 ?
FEN1 inhibitor: 28µM

Results for COc1cccc(S(=O)(=O)NCc2ccc(C(=O)Nc3ccc(C)cc3)cc2)c1 ?
FEN1 inhibitor: inactive; WRN inhibitor: inactive; BLM inh: inactive; RECQ1 helicase: inactive; APE1 inh: inactive

What do the screens show for `CCCn1c(=O)n(-c2cc(Cl)c(OC)cc2OC)c(=O)c2c3c(sc21)CN(C(C)=O)CC3`?
FEN1 inhibitor: inactive; BLM inh: inactive

What do the screens show for `C#CCOCCOCCOCCNc1nc(N2CCN(C(=O)CCCCCCCCCCNC(=O)Cn3cc(C[C@@H](C)O)nn3)CC2)nc(N2CCN(C(=O)CCCCCCCCCCNC(=O)[C@H](CCCCN)n3cc(C[C@@H](C)CC)nn3)CC2)n1`?
FEN1 inhibitor: 50µM; WRN inhibitor: inconclusive; APE1 inh: inactive

Results for CSc1cccc(NC(=O)CN2C(=O)COc3ccc(S(=O)(=O)N4CCC(C)CC4)cc32)c1 ?
FEN1 inhibitor: inactive; BLM inh: inactive

What do the screens show for `CN(C)C(=O)c1cn(CCC#N)nc1-c1ccc2ccccc2c1`?
FEN1 inhibitor: inactive; WRN inhibitor: inactive; BLM inh: inactive; APE1 inh: inactive

What do the screens show for `CCNc1nc(NCC)n2c(SCC(=O)Nc3cccc(Cl)c3)nnc2n1`?
FEN1 inhibitor: inactive; WRN inhibitor: inactive; APE1 inh: 27µM

Results for CCc1nc2sc3ccccc3c(=O)c2c(=O)n1Cc1ccco1 ?
FEN1 inhibitor: inconclusive; WRN inhibitor: 56µM; BLM inh: inconclusive; RECQ1 helicase: inactive; APE1 inh: inconclusive

Results for CCOC(=O)CCCC(=O)N1CCN(/[N+]([O-])=N/Oc2ccc([N+](=O)[O-])cc2[N+](=O)[O-])CC1 ?
FEN1 inhibitor: inactive

What do the screens show for `COc1cc(-c2ccc3oc(-c4ccsc4)cc(=O)c3c2)cc(OC)c1OC`?
FEN1 inhibitor: inactive; WRN inhibitor: inactive; APE1 inh: inactive

What do the screens show for `CCc1nc(N2CCN(C(=O)c3ccco3)CC2)c(C#N)c2c1COC(C)(C)C2`?
FEN1 inhibitor: inactive; WRN inhibitor: inactive; BLM inh: inactive; APE1 inh: inactive

How did C=C(C)C(=O)Nc1cccc(C2=NOC3(C2)C[C@@H](C(N)=O)N(C(=O)C2(C)CC2)C3)c1 (some centres undefined) do in these assays?
FEN1 inhibitor: inconclusive; WRN inhibitor: inconclusive; BLM inh: inactive; RECQ1 helicase: 10µM; APE1 inh: inconclusive

Results for CC(=O)Oc1ccc2c(c1)CC[C@@H]1[C@@H]2CC[C@]2(C)[C@@H](O)CC[C@@H]12 ?
APE1 inh: inactive

How did O=c1ccc(NS(=O)(=O)c2ccccc2Cl)cn1Cc1ccc(Cl)c(Cl)c1 do in these assays?
FEN1 inhibitor: 71µM; WRN inhibitor: inactive; BLM inh: inactive; RECQ1 helicase: inactive; APE1 inh: inactive

What do the screens show for `CCOC(=O)C1=C(O)/C(=C\c2ccc(CNS(=O)(=O)c3ccc(Br)cc3)o2)N=C1C`?
FEN1 inhibitor: inconclusive; WRN inhibitor: 45µM; BLM inh: inactive; RECQ1 helicase: inactive; APE1 inh: inactive

Results for CC(=O)c1cnc2c(C(=O)O)cnn2c1C ?
FEN1 inhibitor: inactive; WRN inhibitor: inactive; BLM inh: inactive; RECQ1 helicase: inactive; APE1 inh: inactive

What do the screens show for `COc1ccc(OC)c(Nc2nc(NCc3ccco3)c3ccccc3n2)c1`?
FEN1 inhibitor: inconclusive; WRN inhibitor: inconclusive; BLM inh: 28.2µM; APE1 inh: inactive

Results for COc1ccccc1CCNC(=O)c1ccc(NC(=O)N2CC(C)Sc3ccccc32)cc1 (centres undefined) ?
FEN1 inhibitor: inactive; BLM inh: inactive

Results for COC(=O)[C@H](Cc1ccccc1)NC(=O)O[C@@H]1C(=O)c2cc(OC)ccc2O[C@H]1c1cccc(OC)c1 ?
BLM inh: inactive; RECQ1 helicase: inactive; APE1 inh: inactive

How did O=C(CSc1ncnc2sc3c(c12)CCCC3)c1ccccc1 do in these assays?
FEN1 inhibitor: inactive; WRN inhibitor: inactive; BLM inh: inactive; RECQ1 helicase: inactive; APE1 inh: inactive

How did CN1C(=O)/C(=C/c2ccc(C(=O)Nc3ccc(O)cc3C(=O)O)cc2)SC1=S do in these assays?
FEN1 inhibitor: inconclusive; WRN inhibitor: inactive; BLM inh: inactive; APE1 inh: 24µM

Results for CN1C(=O)/C(=C/c2ccc(-c3ccccc3[N+](=O)[O-])o2)SC1=Nc1ccc(Cl)c(C(=O)O)c1 ?
FEN1 inhibitor: 45µM; WRN inhibitor: 56µM; BLM inh: inactive; RECQ1 helicase: inactive; APE1 inh: inactive

How did O=C(/C=C/c1ccc(Br)o1)OCc1nc2ccsc2c(=O)[nH]1 do in these assays?
FEN1 inhibitor: 79.4µM; WRN inhibitor: 14.1µM; APE1 inh: inconclusive

Results for CCc1nnc(NS(=O)(=O)c2ccc(NC(=S)NC(=O)/C=C/c3ccc(OC)cc3)cc2)s1 ?
FEN1 inhibitor: 50µM; WRN inhibitor: inconclusive; BLM inh: inconclusive; RECQ1 helicase: inactive; APE1 inh: inactive

What do the screens show for `Cn1c(SCC(=O)Nc2nccs2)nnc1-c1ccc(S(=O)(=O)N2CCCC2)cc1`?
FEN1 inhibitor: inactive; WRN inhibitor: inactive; BLM inh: inactive; RECQ1 helicase: inactive; APE1 inh: inactive

What do the screens show for `COc1cccc2c(N/N=C/c3ccccc3)cc(C)nc12`?
FEN1 inhibitor: inactive; WRN inhibitor: inactive; BLM inh: inactive; APE1 inh: inactive

What do the screens show for `O=C(Nc1cccc([N+](=O)[O-])c1)c1ccc2nc(N3C(=O)CCC3=O)sc2c1`?
FEN1 inhibitor: inactive; WRN inhibitor: 45µM; BLM inh: inactive; RECQ1 helicase: inactive; APE1 inh: inactive

What do the screens show for `COc1ccc(Nc2nc(N3CCCCC3)nc3ccccc23)c(OC)c1`?
FEN1 inhibitor: inconclusive; WRN inhibitor: inactive; BLM inh: inactive; RECQ1 helicase: inactive; APE1 inh: inactive

How did Cc1ccccc1Cn1c(C(=O)OC(C)C)cc2c1ccn2C do in these assays?
FEN1 inhibitor: inactive; WRN inhibitor: inactive; BLM inh: inactive; RECQ1 helicase: inactive; APE1 inh: inactive

What do the screens show for `CSc1nc(SCC(N)=O)c2c3c(sc2n1)CN(C)CC3`?
FEN1 inhibitor: 50µM; WRN inhibitor: inconclusive; BLM inh: inactive; RECQ1 helicase: inactive; APE1 inh: inactive

How did COc1cccc2c1C(=O)c1c(O)c3c(c(O)c1C2=O)C[C@@](O)(C(=O)CO)C[C@@H]3O[C@H]1C[C@H](N)[C@@H](O)[C@H](C)O1 do in these assays?
FEN1 inhibitor: inconclusive; WRN inhibitor: 56µM

What do the screens show for `O=C[C@H](O)[C@@H](O)[C@H](O)[C@H](O)CO`?
APE1 inh: inactive

How did Cc1ccc(/C=C2\SC(=S)N(CCC(=O)NNC(=O)c3ccc(O)cc3)C2=O)cc1 do in these assays?
FEN1 inhibitor: inactive; WRN inhibitor: inactive; BLM inh: inactive; APE1 inh: inactive

What do the screens show for `CC(/C=C/c1ccco1)=N/NC(=O)c1ccc(C)nc1`?
FEN1 inhibitor: inactive; WRN inhibitor: inactive; BLM inh: inactive; RECQ1 helicase: inactive; APE1 inh: inactive

How did O=C(O)c1cccc(Cn2c(Cl)c(/C=N/Nc3ccccc3)sc2=O)c1 do in these assays?
FEN1 inhibitor: inactive; WRN inhibitor: inactive[11.6 µM]; BLM inh: inconclusive; RECQ1 helicase: 31.6µM; APE1 inh: inactive

Results for COC(=O)c1ccn(CC(=O)NC2CCCCC2)n1 ?
FEN1 inhibitor: inactive; WRN inhibitor: inactive; BLM inh: inactive; APE1 inh: 30µM
